Source: PubChem BioAssay (Broad Institute)
MITF act = activators of MITF-driven TRPM1 promoter reporter, primary screen, cell-based, SK-MEL-5, luciferase, single point; SK-MEL-5 TRPM1-promoter luciferase, 24 h; % of positive control, neutral wells = 0; activation, % at 12.5 µM; actives 0.75% (n = 300,000);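 active = mean activation of at least 80% with every replicate also reaching 80%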;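 note: 0% = neutral control wells and 100% = parthenolide positive control wells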
Rtt109 Vps75 = inhibitors of C. albicans Rtt109/Vps75 HAT, primary screen, biochemical, ThioGlo CoA-SH fluorescence, plate reader; purified Rtt109/Vps75, 4 h; inhibition, % at 34.9 µM; actives 0.16% (n = 330,000);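 active = inhibition of at least 50% in every replicate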
Target sequence (Q5AAJ8 whole entry, looked up): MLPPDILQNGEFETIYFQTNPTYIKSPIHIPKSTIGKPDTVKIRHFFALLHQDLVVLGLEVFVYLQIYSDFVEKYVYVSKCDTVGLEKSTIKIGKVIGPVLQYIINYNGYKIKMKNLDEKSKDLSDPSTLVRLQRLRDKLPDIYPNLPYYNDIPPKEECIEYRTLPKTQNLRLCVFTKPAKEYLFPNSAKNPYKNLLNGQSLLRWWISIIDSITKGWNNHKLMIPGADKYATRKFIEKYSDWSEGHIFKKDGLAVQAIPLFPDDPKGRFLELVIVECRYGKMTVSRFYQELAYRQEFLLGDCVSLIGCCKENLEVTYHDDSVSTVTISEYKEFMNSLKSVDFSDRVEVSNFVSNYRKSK
esBAF inh = Bmi1 luciferase reporter increase in mESCs, primary screen, esBAF inhibitor project, mouse ES cells, Bmi1 luciferase knock-in, single point. 24 h; 100% = twice the neutral-well signal. reporter increase, % at 12.5 µM. actives 2% (n = 350,000); in the data active = activation above about 40%;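 note: 0% = median of the plate's neutral control wells and 100% = double that signal; a rise in the Bmi1 reporter signal indicates esBAF inhibition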
Wnt bcat act = Wnt/beta-catenin pathway activators, primary screen, cell-based, plate reader, single point; AID 743398, 2014; actives 1.2% (n = 300,000); Wnt/beta-catenin reporter cell assay, activator; activation, % at 9.35 µM; in the data active = activation above about 30%, passing the limit was not always enough;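 note: 0% = neutral control wells and 100% = positive control wells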
Statin myotox sup = suppressors of statin myotoxicity in C2C12 myotubes, primary screen, cell-based, single point, plate reader; C2C12 myotubes + simvastatin, ATP luminescence, 48 h; scaled: DMSO 0, geranylgeraniol control 100; actives 0.78% (n = 330,000); rescue of ATP level, % at 7.49 µM; AID 602340, 2012;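 active = mean ATP rescue above about 67%, or every replicate alone reaching that limit, limit read from the data, passing the limit was not always enough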;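 note: myotubes were challenged with 10 µM simvastatin during compound exposure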
The depositor's hits bear a star; ? = inconclusive; / = no result given. The list is not random: actives were taken first. Their share in the collection is about 3.1%.

SMILES | MITF act | Rtt109 Vps75 | esBAF inh | Wnt bcat act | Statin myotox sup
CCNC(=O)/C(=C/c1ccc2c(c1)OCO2)NC(=O)c1ccc(Br)cc1 | / | -1 | 0 | -3 | 79*
Cc1nnc(N2CCN(c3ccccc3)CC2)[nH]c1=O | / | -2 | -3 | 6 | 98*
Cc1cccc(NC(=O)NC2CCCCCCC2)c1 | 36 | 9 | 62* | 20 | -9
O=C(Nc1cccc(O)c1)c1cc(-c2ccco2)on1 | 75 | -15 | 73* | / | 35
COc1ccc(C(C#N)=Cc2ccc(N(C)CCC#N)cc2)cc1 | / | / | 77* | 31* | -26
Nc1ncnc2c1ncn2C1CCCO1 (stereo not given) | 11 | 5 | 4 | -3 | 3
Clc1ccc(Cn2nnc(-c3ccccc3)n2)cc1 | 72 | -6 | 47* | -2 | /
COc1ccc(NC(=O)N(C)C[C@H]2Oc3ccc(NC(=O)CCCCCC(=O)Nc4ccccc4N)cc3CC(=O)N([C@H](C)CO)C[C@H]2C)cc1 | / | / | -1 | / | -2
CCCc1nc2oc3ccccc3c(=O)c2c(=O)n1-c1ccc(C)cc1 | / | / | / | 49* | /
c1ccc(CSc2ccc(-c3ccco3)nn2)cc1 | 44 | 1 | / | 52* | /
O=C(NCC1CCCCC1)c1cc2ccccc2cc1O | 29 | 21 | 54* | 17 | 4
Nc1nc2ccccc2n1/N=C/c1cccnc1 | 2 | 16 | / | / | /
COc1ccc(C(=O)Nc2ccc3c(c2)OC[C@@H](C)NC[C@H](C)[C@@H](OC)CN(C)C3=O)cc1 | / | / | 1 | / | -1
COC(=O)COc1ccc(S(=O)(=O)Nc2ccccc2SC)cc1 | 5 | 1 | 0 | -5 | 127*
CCOc1ccc(N/C=C/C(=O)c2ccc3ccccc3c2)c([N+](=O)[O-])c1 | 78 | 3 | 50* | 5 | -11
O=C(N/N=C/c1ccc(OCc2ccccc2)cc1)c1ccncc1 | 39 | -4 | 28 | 11 | -7
COc1ccc(C(=O)c2sc(Nc3ccccc3F)nc2N)cc1 | / | 5 | 40 | ? | 52
c1ccc(CSc2ncn(-c3ccccc3)n2)cc1 | 75 | -10 | 45* | / | 3
ONC=Nc1cccc2nonc12 | / | -12 | 0 | 0 | 146*
Cc1ccccc1OCC(=O)O/N=C(\N)c1ccncc1 | 48 | -4 | 58* | 18 | 18
c1cc(-c2noc(CCC3CCCC3)n2)ccn1 | 24 | -14 | / | / | /
O=C(NCc1ccc(F)cc1)c1cccc2c1C(=O)c1ccc(N3CCC(Cc4ccccc4)CC3)cc1S2(=O)=O | 2 | -5 | 4 | -2 | 8
CC(Cc1cnccn1)NC(=O)c1cc(COc2ccc(F)cc2F)on1 (stereo not given) | -3 | -8 | -6 | -1 | -5
O=C(c1cnccn1)N1CC[C@@H]2[C@@H](CO)Nc3ccc(-c4ccccc4)cc3[C@@H]21 | / | / | -1 | / | 20
CC1CN(C(=O)c2ccc(-c3ccccc3Cl)o2)CC(C)O1 (stereo not given) | 67 | 10 | 33 | 3 | -4
SMILES | MITF act | Rtt109 Vps75 | esBAF inh | Wnt bcat act | Statin myotox sup
C[C@H]1CN([C@@H](C)CO)C(=O)c2cc(C3=CCCC3)cnc2O[C@H]1CN(C)C(=O)c1ccccc1 | / | / | 3 | / | 0
COc1ccccc1Cc1c(-c2ccc(OC)c(OC)c2)nc2ccc(Cl)cn12 | / | / | -4 | -2 | 1
CCN1C(=O)/C(=C/N(C)c2ccccc2)OC1=S | 46 | 19 | 39 | 6 | -1
O=C(COC(=O)c1ccccc1F)Nc1ccc2c(c1)OCCO2 | 10 | 3 | 1 | 41* | 7
CC[n+]1c(C)sc2cc(C)ccc21 | 8 | 85* | 2 | -2 | /
CCC(CO)Nc1ccn2nc(-c3cc(OC)c(OC)c(OC)c3)cc2n1 (stereo not given) | / | / | -6 | 0 | 5
C[C@@H]1CN([C@H](C)CO)S(=O)(=O)c2ccc(-c3cccnc3)cc2O[C@@H]1CN(C)C(=O)C1CCC1 | / | / | 4 | / | -4
COc1ccc(CNC(=O)COC(=O)CCC(=O)c2cccs2)cc1 | -2 | 5 | -5 | 39* | -3
COc1ccccc1NC(=O)c1cc2ccc(O)cc2o/c1=N\O | 37 | -23 | 26 | / | 69*
O=C(CSc1ncccn1)N/N=C/c1ccc2c(c1)OCO2 | 54 | -5 | 41* | 0 | 4
COCC(=O)N(C)C[C@@H]1Oc2cc(C#Cc3cccnc3)ccc2S(=O)(=O)N([C@@H](C)CO)C[C@H]1C | / | / | -1 | / | 11
CCCNC(=O)c1ccc(N2CCC3(CC2)CC(c2cccc(Br)c2)=NO3)c(NC(=O)c2cccc(OC)c2)c1 | -16 | 5 | -2 | 8 | 142*
C[C@H](CO)N1C[C@H](C)[C@H](CN(C)C(=O)Nc2ccccc2)Oc2ncc(C3=CCCCC3)cc2C1=O | / | / | -2 | / | 10
CCC(=O)Nc1cccc(-c2ccc(N3CCN(C)CC3)nn2)c1 | 85* | -2 | 41* | / | -6
Oc1ccc2ccccc2c1C=NCc1ccccc1 | -17 | -6 | / | 3 | /
CCC(C)C(=O)N1CCc2cc(-c3csc(N)n3)ccc21 (stereo not given) | 68 | 8 | 53* | / | -57
Cc1sc2c(c1C)C(=O)NC(c1ccccc1F)N2 (stereo not given) | 33 | 5 | / | 32* | /
C[C@H]1CN([C@@H](C)CO)C(=O)Cc2cc(NC(=O)CCC(F)(F)F)ccc2O[C@@H]1CN(C)C | / | / | -3 | / | 16
Cc1c(C(=O)NCC(C)C)sc2nc(-c3ccc(F)cc3)cn12 | / | -20 | 50* | 9 | -25
O=C(CC1CC1)Nc1ccc2c(c1)[C@H]1C[C@@H](CC(=O)N3CCOCC3)O[C@@H](CO)[C@H]1O2 | / | / | 2 | / | -4
CCNC(=O)[C@H]1[C@H](CO)[C@H]2Cn3c(ccc(-c4ccccc4)c3=O)[C@@H]1N2CCC(F)(F)F | / | / | 4 | / | 8
CCCc1cc(C(=O)Nc2ccc(CC)cc2)no1 | 159* | -3 | 77* | 39* | 4
Cc1cc(C)cc(OC(=O)CCN2C(=O)c3ccccc3C2=O)c1 | 0 | / | -1 | / | 20
Cc1cc(C(=O)O)ccc1-c1ccc(/C=C2\SC(=O)N(CC(=O)Nc3ccc4c(c3)OCO4)C2=O)o1 | -6 | -10 | 1 | 0 | 13
CCOc1ccc2c(c1)nc(SCC(=O)c1cccs1)n2C | 17 | -7 | / | / | /
CSc1ccccc1OCc1cc(C(=O)NCc2cccc(C)n2)no1 | 96* | 0 | 78* | 26 | 2
